Ten compounds from PubChem BioAssay (NCI) can be followed below.

Experiment [1] is described as follows: NCI Yeast Anticancer Drug Screen. Data for the rad50 strain (AID 155).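 Note: 0% = growth of vehicle-only cultures of the same strain.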 The note with it: S. cerevisiae rad50 strain growth inhibition, stronger effect = higher value. The procedure, abridged:
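A DNA repair-deficient yeast mutant serves as the test organism; compound-induced growth inhibition is calculated against vehicle-treated cells.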

A short description of experiment [2]: NCI Yeast Anticancer Drug Screen. Data for the mec2-1 strain (AID 157). To be noted: S. cerevisiae mec2-1 strain, stronger effect = higher value. The method in brief:
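Growth inhibition is read against vehicle-treated controls after compound exposure of the mec2-1 yeast strain, which is defective in DNA damage repair or cell cycle control.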

Experiment [3] in a line: NCI Yeast Anticancer Drug Screen. Data for the sgs1 mgt1 strain (AID 161).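 Note: 0% = growth of cultures given vehicle only.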 The note with it: S. cerevisiae sgs1 mgt1 strain, stronger effect = higher value. The procedure, abridged:
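This yeast growth screen uses a strain with defined DNA-repair lesions; compound-treated growth is compared with vehicle-treated growth.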

The nature of experiment [4]: NCI Yeast Anticancer Drug Screen. Data for the cln2 rad14 strain (AID 165).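 Note: 0% = growth equal to vehicle treated cultures.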 The note with it: S. cerevisiae cln2 rad14 strain, stronger effect = higher value. The method in brief: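 Growth inhibition, relative to vehicle-treated controls, is the read-out. The test organism is a yeast strain with defined genetic alterations, cln2 rad14.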
The nature of experiment [5]: NCI Yeast Anticancer Drug Screen. Data for the bub3 strain (AID 167). The note with it: S. cerevisiae bub3 mutant strain, stronger effect = higher value. The method in brief:
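Inhibition values come from growth of compound-treated mutant yeast normalised to vehicle-treated controls.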

The nature of experiment [6]: NCI Yeast Anticancer Drug Screen. Data for the mlh1 rad18 strain (AID 175). To be noted: S. cerevisiae mlh1 rad18 strain growth inhibition, stronger effect = higher value. The method in brief: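 Cells of a genetically altered yeast strain, deficient in DNA damage repair, were treated with compound. Their growth was then compared with that of vehicle-treated cultures to give inhibition.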

Where [7] appears, read: at 5.0 µM (retest, dose inferred, filed as 0.5).
[8] abbreviates: at 50.0 µM (retest, dose inferred, filed as 5.0).

The panel holds about 79,000 compounds, 15% with a hit somewhere; the sample as a whole holds those more often. A number with no mark means an inactive call. Calls of active or inactive are those of the source. Cut-off read from the data, not from the text of the source: active = growth inhibition above about 70%; inactive = the rest.

Take `O=C1c2ccccc2C(=O)c2c(/C=C\N3CCCCC3)ccnc21`: the growth inhibition in experiment [1] (setting [7]) is 40%; in experiment [1] (setting [8]), 86% (active); in experiment [1] (at 50.0 µM), 87.7% (active); in experiment [2] (setting [7]), 27%; in experiment [2] (setting [8]) it was 60%; in experiment [2] (at 50.0 µM), 92.4% (active). The growth inhibition in experiment [3] (setting [7]) is 40%; in experiment [3] (setting [8]), 99% (active); in experiment [3] (at 50.0 µM), 92.6% (active); in experiment [4] (setting [7]), 38%; in experiment [4] (setting [8]), 95% (active); in experiment [4] (at 50.0 µM), 90.7% (active). The growth inhibition was 48% in experiment [5] (setting [7]); 98% (active) in experiment [5] (setting [8]); 92.3% (active) in experiment [5] (at 50.0 µM); 37% in experiment [6] (setting [7]); 84% (active) in experiment [6] (setting [8]); 90.6% (active) in experiment [6] (at 50.0 µM).

Turning to `COc1ccc2nc3cccc([N+](=O)[O-])c3c(NCCO)c2c1`, the growth inhibition in experiment [1] (setting [7]) is 75% (active); in experiment [1] (setting [8]), 95% (active); in experiment [1] (at 50.0 µM), 86.6% (active); in experiment [2] (setting [7]), 78% (active); in experiment [2] (setting [8]), 98% (active); in experiment [2] (at 50.0 µM), 90% (active). The growth inhibition was 82% (active) in experiment [3] (setting [7]); 96% (active) in experiment [3] (setting [8]); 87.8% (active) in experiment [3] (at 50.0 µM); 68% in experiment [4] (setting [7]); 97% (active) in experiment [4] (setting [8]); 87.2% (active) in experiment [4] (at 50.0 µM). The growth inhibition was 24% in experiment [5] (setting [7]); 86% (active) in experiment [5] (setting [8]); 86.9% (active) in experiment [5] (at 50.0 µM); 77% (active) in experiment [6] (setting [7]); 96% (active) in experiment [6] (setting [8]); 87.8% (active) in experiment [6] (at 50.0 µM).

Take `Nc1ccc(/C=C2/c3ccccc3-c3nc4ccccc4cc32)cc1`: the growth inhibition in experiment [1] (setting [7]) is 3%; in experiment [1] (setting [8]) it was 87% (active); in experiment [1] (at 50.0 µM), 78.9% (active); in experiment [2] (setting [7]) it was 0%; in experiment [2] (setting [8]), 63%; in experiment [2] (at 50.0 µM), 15.6%. The growth inhibition in experiment [3] (setting [7]) is -4%; in experiment [3] (setting [8]) it was 77% (active); in experiment [3] (at 50.0 µM) it was 59.9%; in experiment [4] (setting [7]), -4%; in experiment [4] (setting [8]) it was 33%; in experiment [4] (at 50.0 µM), 5%. The growth inhibition in experiment [5] (setting [7]) was -1%; in experiment [5] (setting [8]), 57%; in experiment [5] (at 50.0 µM) it was 6.8%; in experiment [6] (setting [7]), 1%; in experiment [6] (setting [8]) it was 85% (active); in experiment [6] (at 50.0 µM) it was 52.1%.

For `CC(=O)OCC1OC(SSc2ccccc2)C(OC(C)=O)C(OC(C)=O)C1OC(C)=O` (stereo not given), the growth inhibition was -2% in experiment [1] (setting [7]); 13% in experiment [1] (setting [8]); 59.4% in experiment [1] (at 50.0 µM); -30% in experiment [2] (setting [7]); 69% in experiment [2] (setting [8]); 44.6% in experiment [2] (at 50.0 µM). For the same compound, the growth inhibition was 10% in experiment [3] (setting [7]); 7% in experiment [3] (setting [8]); 58.1% in experiment [3] (at 50.0 µM); -13% in experiment [4] (setting [7]); 5% in experiment [4] (setting [8]); 45% in experiment [4] (at 50.0 µM). The growth inhibition in experiment [5] (setting [7]) was -12%; in experiment [5] (setting [8]), 8%; in experiment [5] (at 50.0 µM), 8.5%; in experiment [6] (setting [7]) it was -17%; in experiment [6] (setting [8]) it was 73% (active); in experiment [6] (at 50.0 µM), 53.9%.

Consider `O=C(Nc1ccccc1)ON=C1CCCCC1`, for which the growth inhibition in experiment [1] (setting [7]) was 3%; in experiment [1] (setting [8]), 75% (active); in experiment [1] (at 50.0 µM), 80% (active); in experiment [2] (setting [7]) it was -31%; in experiment [2] (setting [8]), 36%; in experiment [2] (at 50.0 µM), 63.6%. Besides, the growth inhibition is 3% in experiment [3] (setting [7]); 68% in experiment [3] (setting [8]); 94.2% (active) in experiment [3] (at 50.0 µM); 6% in experiment [4] (setting [7]); 27% in experiment [4] (setting [8]); 61.8% in experiment [4] (at 50.0 µM). The growth inhibition in experiment [5] (setting [7]) was 50%; in experiment [5] (setting [8]), 44%; in experiment [5] (at 50.0 µM) it was 77.2% (active); in experiment [6] (setting [7]), 5%; in experiment [6] (setting [8]), 62%; in experiment [6] (at 50.0 µM) it was 89.6% (active).

With `CCCCCCCCCCCCNc1ccccn1`, the growth inhibition in experiment [1] (setting [7]) is -3%; in experiment [1] (setting [8]), 98% (active); in experiment [1] (at 50.0 µM), 18.4%; in experiment [2] (setting [7]), 25%; in experiment [2] (setting [8]) it was 99% (active); in experiment [2] (at 50.0 µM), 21.2%. The growth inhibition in experiment [3] (setting [7]) is 42%; in experiment [3] (setting [8]), 99% (active); in experiment [3] (at 50.0 µM) it was 69.8%; in experiment [4] (setting [7]) it was 6%; in experiment [4] (setting [8]), 99% (active); in experiment [4] (at 50.0 µM), 56%. Also, the growth inhibition in experiment [5] (setting [7]) is 29%; in experiment [5] (setting [8]) it was 99% (active); in experiment [5] (at 50.0 µM) it was 48%; in experiment [6] (setting [7]), 37%; in experiment [6] (setting [8]) it was 99% (active); in experiment [6] (at 50.0 µM) it was 80.8% (active).

For the compound `[O-]c1c2cc(-[n+]3c(-c4ccccc4)cc(-c4ccccc4)cc3-c3ccccc3)cc1CO[C@@H](c1ccccc1)[C@H](c1ccccc1)OCc1cccc(n1)CO[C@@H](c1ccccc1)[C@H](c1ccccc1)OC2`, the growth inhibition in experiment [1] (setting [7]) is 98% (active); in experiment [1] (setting [8]) it was 96% (active); in experiment [1] (at 50.0 µM), 87.2% (active); in experiment [2] (setting [7]) it was 98% (active); in experiment [2] (setting [8]), 98% (active); in experiment [2] (at 50.0 µM), 90.8% (active). Further, the growth inhibition in experiment [3] (setting [7]) was 100% (active); in experiment [3] (setting [8]), 98% (active); in experiment [3] (at 50.0 µM) it was 90.5% (active); in experiment [4] (setting [7]), 97% (active); in experiment [4] (setting [8]), 98% (active); in experiment [4] (at 50.0 µM) it was 90.2% (active). The growth inhibition was 99% (active) in experiment [5] (setting [7]); 99% (active) in experiment [5] (setting [8]); 89.3% (active) in experiment [5] (at 50.0 µM); 98% (active) in experiment [6] (setting [7]); 97% (active) in experiment [6] (setting [8]); 86.7% (active) in experiment [6] (at 50.0 µM).

With `O=C1/C(=C\c2ccc(Cl)cc2)SC2SC=C(c3ccc([N+](=O)[O-])cc3)N12` (stereo not given), the growth inhibition was 0% in experiment [1] (setting [7]); 86% (active) in experiment [1] (setting [8]); 98.3% (active) in experiment [1] (at 50.0 µM); 2% in experiment [2] (setting [7]); 94% (active) in experiment [2] (setting [8]); 98.9% (active) in experiment [2] (at 50.0 µM). Moreover, the growth inhibition in experiment [3] (setting [7]) was -4%; in experiment [3] (setting [8]) it was 92% (active); in experiment [3] (at 50.0 µM), 99.2% (active); in experiment [4] (setting [7]) it was -20%; in experiment [4] (setting [8]), 86% (active); in experiment [4] (at 50.0 µM), 98% (active). The growth inhibition in experiment [5] (setting [7]) was -7%; in experiment [5] (setting [8]), 86% (active); in experiment [5] (at 50.0 µM), 86.8% (active); in experiment [6] (setting [7]), 5%; in experiment [6] (setting [8]), 92% (active); in experiment [6] (at 50.0 µM) it was 98.6% (active).

In the case of `COc1ccccc1NC(=O)CC(=O)N1N=C(C)C(N=Nc2ccc(I)cc2)C1=O` (stereo not given), the growth inhibition is 5% in experiment [1] (setting [7]); 36% in experiment [1] (setting [8]); 93% (active) in experiment [1] (at 50.0 µM); 6% in experiment [2] (setting [7]); 30% in experiment [2] (setting [8]); 11.1% in experiment [2] (at 50.0 µM). Further, the growth inhibition was 6% in experiment [3] (setting [7]); 28% in experiment [3] (setting [8]); 83.1% (active) in experiment [3] (at 50.0 µM); 2% in experiment [4] (setting [7]); 20% in experiment [4] (setting [8]); -39.5% in experiment [4] (at 50.0 µM). For the same compound, the growth inhibition was 5% in experiment [5] (setting [7]); 41% in experiment [5] (setting [8]); 33% in experiment [5] (at 50.0 µM); 2% in experiment [6] (setting [7]); 41% in experiment [6] (setting [8]); 85.6% (active) in experiment [6] (at 50.0 µM).

For the compound `Cc1ccc2c(c1)NC(=O)C(N=[N+]=[N-])(c1ccccc1)C2=O` (stereo not given), the growth inhibition is -25% in experiment [1] (setting [7]); 97% (active) in experiment [1] (setting [8]); 89.8% (active) in experiment [1] (at 50.0 µM); -2% in experiment [2] (setting [7]); 93% (active) in experiment [2] (setting [8]); 91.3% (active) in experiment [2] (at 50.0 µM). Moreover, the growth inhibition is -1% in experiment [3] (setting [7]); 97% (active) in experiment [3] (setting [8]); 90.2% (active) in experiment [3] (at 50.0 µM); 10% in experiment [4] (setting [7]); 71% (active) in experiment [4] (setting [8]); 91.3% (active) in experiment [4] (at 50.0 µM). In addition, the growth inhibition in experiment [5] (setting [7]) is -7%; in experiment [5] (setting [8]), 98% (active); in experiment [5] (at 50.0 µM), 92.3% (active); in experiment [6] (setting [7]), -4%; in experiment [6] (setting [8]), 98% (active); in experiment [6] (at 50.0 µM), 70.4% (active).
